# CendR NRP1 mod: alters CendR peptide binding to human NRP-1; O14786; FAM-RPARPAR peptide binding to NRP-1, fluorescence polarization; inhibition, % at 25 µM; 360,000 compounds, 0.85% hits; AID 602438;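 active = inhibition or corrected inhibition above about 18%, plus a signal ratio from 0.5 to 1.5, limit read from the data, passing the limit was not always enough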
# Target sequence (O14786 whole entry, looked up): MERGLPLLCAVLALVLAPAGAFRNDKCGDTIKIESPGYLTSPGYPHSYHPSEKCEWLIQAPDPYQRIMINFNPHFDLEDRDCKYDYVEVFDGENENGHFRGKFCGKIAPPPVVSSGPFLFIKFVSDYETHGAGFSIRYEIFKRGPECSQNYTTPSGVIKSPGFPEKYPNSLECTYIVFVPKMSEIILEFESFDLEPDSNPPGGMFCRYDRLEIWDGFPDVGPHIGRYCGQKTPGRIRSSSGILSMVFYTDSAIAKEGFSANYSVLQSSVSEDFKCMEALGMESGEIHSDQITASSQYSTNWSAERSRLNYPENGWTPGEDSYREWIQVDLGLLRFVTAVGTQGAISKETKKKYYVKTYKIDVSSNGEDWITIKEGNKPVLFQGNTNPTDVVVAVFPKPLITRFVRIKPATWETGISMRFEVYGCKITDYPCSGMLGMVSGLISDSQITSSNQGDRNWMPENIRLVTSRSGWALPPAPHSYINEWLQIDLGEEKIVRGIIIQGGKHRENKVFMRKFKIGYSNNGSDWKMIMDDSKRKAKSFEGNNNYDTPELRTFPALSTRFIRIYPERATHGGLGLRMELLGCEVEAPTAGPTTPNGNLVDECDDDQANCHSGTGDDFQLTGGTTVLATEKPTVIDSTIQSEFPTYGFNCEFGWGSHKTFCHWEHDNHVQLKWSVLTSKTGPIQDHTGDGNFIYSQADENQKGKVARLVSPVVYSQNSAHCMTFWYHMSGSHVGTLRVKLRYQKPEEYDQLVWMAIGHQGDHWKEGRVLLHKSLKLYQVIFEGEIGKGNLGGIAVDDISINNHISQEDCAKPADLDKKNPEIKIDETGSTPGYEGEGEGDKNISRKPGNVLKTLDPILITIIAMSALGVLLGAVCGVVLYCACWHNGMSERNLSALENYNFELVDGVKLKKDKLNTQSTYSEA
# MEKK2wt PB1 HTS: raises or lowers MEK5 binding to wildtype human MEKK2 PB1 domain; Q9Y2U5; 290,000 compounds, 1.1% hits; bead flow cytometry, Alexa488-MEK5 binding to MEKK2 WT; actives lie on both sides; binding response (% of control), % at 10 µM; AID 1531; in the data active = binding response below about 67% or above about 130%
# MEKK3 PB1 HTS: raises or lowers MEK5 binding to the human MEKK3 PB1 domain. 290,000 compounds, 1.4% hits. binding response (% of control), % at 10 µM. AID 1529. bead-based flow cytometry, Alexa488-MEK5 binding to MEKK3; actives lie on both sides; 0 = blocked by unlabeled MEK5, 100 = vehicle. Q99759;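 active = binding response more than 3 SD above or below the average of its plate-row segment, actives on both sides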;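 also: Alexa488 bead fluorescence after subtracting the streptavidin-only scavenger bead signal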
# SKN-1 inh: inhibitors of C. elegans SKN-1. C. elegans VP596 Pgst-4::GFP/RFP ratio, acrylamide-induced, 24 h. inhibition, % at 21.8 µM. 360,000 compounds, 0.49% hits. AID 624304;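 active = interference check ratio from 0.5 to 1.5 plus GFP to RFP signal ratio inhibition reaching or exceeding a fixed threshold, cut at about 30% in these data, passing the limit was not always enough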
# MEKK2mut PB1 HTS: signal of MEK5 binding to mutant human MEKK2 PB1 domain | bead flow cytometry, Alexa488-MEK5 binding to MEKK2 mutant | percent response, % at 10 µM | 290,000 compounds, 0.35% hits | AID 1530; in the data active = percent response above about 24%, passing the limit was not always enough
# MEKK2wt confirm: raises or lowers MEK5 binding to wildtype human MEKK2, retest; bead flow cytometry, Alexa488-MEK5 binding to MEKK2 WT; actives lie on both sides; shares compounds with MEKK3 PB1 HTS; 5,900 compounds, 2.4% hits; binding response (% of control), % at 10 µM; in the data active = binding response below about 16% or above about 210%; inactive = in between
# MEKK2mut confirm: signal of MEK5 binding to mutant human MEKK2, retest. shares compounds with MEKK3 PB1 HTS. 5,900 compounds, 2% hits. percent response, % at 10 µM. bead flow cytometry, Alexa488-MEK5 binding to MEKK2 mutant; in the data active = percent response mostly above about 71%, no sharp cut-off; inactive = mostly below about 38%;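 also: higher means compound restores mutant binding toward wildtype level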
# MEKK3 confirm: MEKK3-MEK5 PB1 inhibition, single concentration confirmation | shares compounds with MEKK3 PB1 HTS | bead flow cytometry, Alexa488-MEK5 binding to MEKK3; stronger effect = lower value | binding response (% of control), % at 10 µM | 5,900 compounds, 1.8% hits;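 active = binding response below 72% of control, or above a set upper limit, though filed actives all read lower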;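 also: 100% = DMSO only wells and 0% = binding blocked by excess unlabeled MEK5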
# The depositor's hits bear a star; . = no result given; [ ] = dose if it differs, or a comment. Hits are enriched below; roughly 3.2% of the tested compounds scored in any of these assays.
SMILES,CendR NRP1 mod,MEKK2wt PB1 HTS,MEKK3 PB1 HTS,SKN-1 inh,MEKK2mut PB1 HTS,MEKK2wt confirm,MEKK2mut confirm,MEKK3 confirm
O=C(CN1C(=O)c2cccc([N+](=O)[O-])c2C1=O)N1CCN(c2ccc(F)cc2)CC1,1,53,47*[inhibitor],6,-17,102,5,106
CC(=O)Nc1ccc(NC(=O)CSc2nnc(-c3ccco3)o2)cc1,9,112,129*,14,1,95,-25,93
NC(N)=N/N=C/c1ccccc1Cl,-6,106,93,0,-3,.,.,.
Oc1oc(-c2cccc3ccccc23)nc1C=NCc1ccccc1,.,96,97,.,-2,.,.,.
O=C(N/N=C/c1cccc(NC(=O)c2ccc(Cl)cc2)c1)c1ccc(O)cc1,1,38*[inhibitor],44*[inhibitor],-3,-13,96,-2,101
CN(CC(=O)Nc1ccc(F)cc1)C(=O)CN1C(=O)NC2(CCCC2)C1=O,12,.,.,4,.,.,.,.
COc1ccc(C(C)(O)c2nc(-c3ccc(S(C)(=O)=O)cc3)cs2)cc1 (stereo not drawn),-3,.,.,-2,.,.,.,.
CCCC(CCC(=O)Nc1ccc(C(=O)OCC)cc1)C(=O)O (stereo not drawn),1,105,102,14,1,.,.,.
Cc1ccc(S(=O)(=O)NCCCCCC(=O)N(C)C)cc1,0,77,71*[inhibitor],1,-11,105,6,106
Cc1cc(C)c2cc(CN(CCN3CCCC3)C(=O)Nc3ccc(F)cc3)c(=O)[nH]c2c1,-30,126,105,6,18,.,.,.
O=C1Nc2ccccc2-n2nnnc2C1N1CCN(C(=O)C2CCCO2)CC1 (stereo not drawn),8,.,.,-8,.,.,.,.
Cc1cccc(Cn2cc(/C=C/[N+](=O)[O-])c3ccccc32)c1,1,57*[inhibitor],86,15,-11,90,-7,100
COc1ccc(C(=O)COc2ccc(F)cc2)c(O)c1,-1,100,91,3,1,.,.,.
Cc1ccc(C(=O)C[n+]2cccc3ccccc32)cc1,-24,86,80*[inhibitor],-17,-18,101,-18,94
CCOc1ccc(S(=O)(=O)N(C)CC(=O)N2CCN(CC)CC2)cc1,10,104,107,-4,2,.,.,.
COc1cc2nc(N3CCN(C(=O)c4ccco4)CC3)nc(N)c2cc1OC,-8,104,112,5,6,.,.,.
COc1nc(C)cc(C)c1S(=O)(=O)c1ccccc1C,14,101,107,8,4,.,.,.
CN(Cc1ccccc1)C(=O)c1cccc(NC(=O)Cc2ccc(NC(=O)C3CCCN(C(=O)C4CCCCC4)C3)cc2)c1 (stereo not drawn),-2,.,.,13,.,.,.,.
CC(=O)O[C@H]1[C@H](C)OC=C[C@@H]1OC(C)=O,14,151*,106,28,9,109,6,103
COCc1c(C(=O)N/N=C(/C)c2ccc(OCc3ccccc3)cc2)nnn1-c1nonc1N,0,96,94,1,-6,.,.,.
Cc1cc(C)n(-c2nc(SCC(=O)O)c3c4c(sc3n2)COC(C)(C)C4)n1,4,105,102,7,4,.,.,.
CC1C=CCC2C(=O)N(c3ccc(OC(=O)c4ccco4)cc3)C(=O)C12 (stereo not drawn),0,134,161*,-6,7,111,6,106
COc1cccc(NC(=O)CSc2ncc(S(=O)(=O)c3ccccc3)c(=O)[nH]2)c1,2,118,134*,1,29,101,2,107
O=C(NCC(F)(F)F)Nc1cccnc1,-5,121,127*,-3,22,105,1,101
CC(C)CNC(=O)CSc1nnc2ccccn12,-9,77,53*[inhibitor],-4,-4,105,-2,103
SMILES,CendR NRP1 mod,MEKK2wt PB1 HTS,MEKK3 PB1 HTS,SKN-1 inh,MEKK2mut PB1 HTS,MEKK2wt confirm,MEKK2mut confirm,MEKK3 confirm
Cc1ccc2ncccc2c1,-11,.,.,-1,.,.,.,.
Cc1oc2c(C)c(O)ccc2c(=O)c1-c1cnn(-c2ccccc2)c1,-3,81,69*[inhibitor],3,-12,97,-4,99
COc1cc(/C=C2/SC(=S)N(CC(=O)Nc3nc4ccccc4s3)C2=O)cc(OC)c1OC,-42,71*[inhibitor],89,13,-16,80,-9,99
CC(=O)N1CCN(c2ccc(Nc3ncnc4c3oc3ccccc34)cc2)CC1,-1,89,81*[inhibitor],9,-12,106,8,101
Cc1n[nH]c(=O)nc1N/N=C/c1ccc(O)c([N+](=O)[O-])c1,3,107,129*,-3,1,99,0,102
CCC(C)C(N)C(=O)NC(CCC(=O)OCc1ccccc1)C(N)=O (stereo not drawn),2,105,100,8,10,.,.,.
Cc1cc(C)nc(SCc2cc(=O)c(OC(=O)c3ccc(Br)o3)co2)n1,-5,109,128*,8,1,100,-8,99
CCn1c(C)nc2cc(NC(=O)Nc3cccc(C(C)=O)c3)ccc21,-8,102,101,-14,3,.,.,.
COc1cc(OC)c2c(-c3ccccc3)cc(=O)oc2c1C(CCN1CCCCC1)c1ccc2c(c1)OCO2 (stereo not drawn),13,177*,94,6,28*,147,47,104
CC(Cc1c[nH]c2ccccc12)C(=O)NCc1ccco1 (stereo not drawn),-3,105,101,-4,-3,.,.,.
CCCNC(=O)c1cc(C2CCCCN2S(=O)(=O)Cc2cccc(C(F)(F)F)c2)on1 (stereo not drawn),-4,.,.,9,.,.,.,.
CC(C)(C)c1ccc(C(=O)N2CCC(C(=O)c3ccccc3)CC2)cc1,-10,99,98,7,-4,.,.,.
Cc1ccc(Cn2cccc(NS(C)(=O)=O)c2=O)cc1,-46,100,101,18,0,.,.,.
COc1cc(/C=C/C(=O)Nc2ccncc2)cc(OC)c1OC,-11,106,146*,-6,0,112,3,106
CCOC(=O)c1cccc(-n2c(-c3ccc(OC)cc3)nc3nc4ccccc4nc32)c1,.,94,134*,.,0,90,-4,100
Cc1c(C)n(C)c2ccc(C(=O)NCCCN3CCOCC3)cc12,1,103,99,21,6,.,.,.
Cc1ccc(-c2nnnn2-c2ccc(C)cc2)cc1,6,1.0*[inhibitor],2.0*[inhibitor],3,-84,105,11,103
COc1ccccc1NS(=O)(=O)c1ccc(C)c(C(=O)N2CCN(c3ccc(O)cc3)CC2)c1,5,.,.,24,.,.,.,.

# Source: PubChem (several laboratories)
